# The whole screen tested about 310,000 compounds, of which about 14,000 (4.5%) showed an effect of 50% or more. Effects have a minus sign here. What follows is part of a selection rich in strong results, with near analogues and random picks from the rest.
# Target: human ether-à-go-go-related gene (hERG) potassium channel (human, UniProt Q12809)
# Assay: primary screen, population patch clamp on CHO cells stably expressing hERG; higher = less effect of the substance
# 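Also: peak tail current of the secondary pulse compared with the same well before compound.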
# human ether-à-go-go-related gene (hERG) potassium channel, sequence (Q12809 whole entry, looked up): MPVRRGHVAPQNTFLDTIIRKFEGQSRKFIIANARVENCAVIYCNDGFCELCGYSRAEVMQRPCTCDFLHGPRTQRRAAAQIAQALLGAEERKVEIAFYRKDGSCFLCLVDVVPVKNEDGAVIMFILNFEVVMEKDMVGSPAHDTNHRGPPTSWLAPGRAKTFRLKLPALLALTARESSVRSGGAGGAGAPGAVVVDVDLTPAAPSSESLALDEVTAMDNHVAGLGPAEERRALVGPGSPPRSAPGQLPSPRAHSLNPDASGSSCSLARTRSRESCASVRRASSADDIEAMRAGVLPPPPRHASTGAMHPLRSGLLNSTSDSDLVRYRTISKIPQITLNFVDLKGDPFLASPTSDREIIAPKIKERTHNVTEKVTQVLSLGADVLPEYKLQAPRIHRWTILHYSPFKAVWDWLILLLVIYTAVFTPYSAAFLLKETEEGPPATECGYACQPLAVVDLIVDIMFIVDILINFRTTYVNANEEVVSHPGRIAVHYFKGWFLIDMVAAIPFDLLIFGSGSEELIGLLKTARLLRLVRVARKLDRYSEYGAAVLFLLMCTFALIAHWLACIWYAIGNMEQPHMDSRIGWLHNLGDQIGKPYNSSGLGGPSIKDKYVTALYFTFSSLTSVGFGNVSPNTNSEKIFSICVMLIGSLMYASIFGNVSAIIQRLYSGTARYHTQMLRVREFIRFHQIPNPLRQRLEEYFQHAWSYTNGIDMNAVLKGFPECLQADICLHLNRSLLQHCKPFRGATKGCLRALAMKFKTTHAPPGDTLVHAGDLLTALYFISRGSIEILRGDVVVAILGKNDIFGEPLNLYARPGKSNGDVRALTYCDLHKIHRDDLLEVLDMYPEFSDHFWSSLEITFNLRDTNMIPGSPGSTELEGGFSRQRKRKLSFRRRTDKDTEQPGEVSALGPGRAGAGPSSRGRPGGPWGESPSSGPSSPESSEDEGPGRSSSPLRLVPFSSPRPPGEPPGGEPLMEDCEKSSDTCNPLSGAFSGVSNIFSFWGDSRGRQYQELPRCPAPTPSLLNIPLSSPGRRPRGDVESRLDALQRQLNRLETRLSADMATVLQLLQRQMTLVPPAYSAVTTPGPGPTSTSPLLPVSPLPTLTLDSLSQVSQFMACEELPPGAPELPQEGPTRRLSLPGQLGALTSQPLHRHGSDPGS
row,SMILES,"hERG current change (%, negative = inhibition) at 10uM [%]"
1,COCC(=O)N1CCC(Oc2ccc(C(=O)NC(C)c3csc(C)n3)cc2)CC1 (stereo not drawn),10.4
2,CC(C)=CCC(C)(C)C1OCCN1C(=O)c1ccccc1 (stereo not drawn),-18.7
3,FC(F)(F)c1cccc(N2CCN(c3ccc4nnc(-c5ccccc5)n4n3)CC2)c1,-4.4
4,O=C(NCCSc1ncc(-c2ccc(F)cc2)[nH]1)c1ccco1,-37.1
5,CCCCn1c(N)c(N(CC)C(=O)c2cccc(OCc3ccccc3)c2)c(=O)[nH]c1=O,-9.67
6,Cc1[nH]n(-c2ccccc2)c(=O)c1N=Nc1ccccc1C(=O)O,1.85
7,O=C(CN1CCN(Cc2ccccc2)CC1)N/N=C/c1ccc(Br)s1,-60
8,CS(=O)(=O)c1ccccc1C(=O)Nc1cc(Cl)ccc1-n1cncn1,13.4
9,Cc1ccc(-n2c(SCc3ccc(C#N)cc3)nnc2-c2ccccn2)cc1,-48.7
10,N#Cc1ccc(Oc2ccc(/C=N/O)cn2)cc1,-73.7
11,CCCOc1ccc(C(O)(CCC)CCN2CCCCC2)cc1 (stereo not drawn),-56.1
12,O=C(N/N=C(\c1ccccc1)c1cccnc1)c1cccc(F)c1,-61.5
13,COc1ccc([N+](=O)[O-])cc1N(CC(O)CN1CCOCC1)S(=O)(=O)c1ccccc1 (stereo not drawn),20
14,COc1cc2c(cc1OC)CN(C(=O)COc1ccc(C#N)cc1)CC2,-63.4
15,O=C(C1=NN[C@@H]2C(=O)N(Cc3ccccc3)C(=O)[C@H]12)c1ccc([N+](=O)[O-])cc1,-50.2
16,COc1ccc(/C=N/NC(=O)c2ccccc2)cc1CN1CCN(c2ccc(F)cc2)CC1,-74.5
17,CCOC(=O)c1ccc(CSC(=N)N)o1,17.2
18,CCN(CC)c1ccc(C(=O)c2ccccc2C(=O)O)c(O)c1,3.8
19,CN(C)CC1CCCCC1OC(=O)/C=C/c1ccc(Cl)cc1Cl.Cl (stereo not drawn),-32.4
20,COc1ccc(Oc2c(C)oc3c(CN(C)C)c(O)ccc3c2=O)cc1,-1.88
21,O=C(C1COc2ccccc2O1)N1CCN(c2ccccc2Cl)CC1 (stereo not drawn),1.69
22,COc1ccc(NC(=O)CSc2nc3ccccc3c(=O)n2CCCN2CCOCC2)c(OC)c1,-34.6
23,Cn1c(CNC(=O)c2cccs2)n[nH]c1=S,18.1

row,SMILES,"hERG current change (%, negative = inhibition) at 10uM [%]"
1,O=C(NC(Nc1nc2ccc([N+](=O)[O-])cc2s1)(C(F)(F)F)C(F)(F)F)c1ccccc1,-6.48
2,CCc1cccc(C)c1NC(=O)CSc1nc(-c2ccccc2F)nc2nc[nH]c12,3.31
3,O=C(CSc1nc(C2CCCCC2)nc2ccccc12)N1CCCC1,-12.6
4,Cc1ccc(N2CC(C)Cn3c2nc2c3c(=O)[nH]c(=O)n2C)cc1C (stereo not drawn),-10.9
5,N=c1c2c(-c3ccccc3)c(-c3ccccc3)n(Cc3ccccc3)c2ncn1CCO,-37.6
6,CSCCOC(=O)c1[nH]c2c(c1C)C(=O)CC(c1ccco1)C2 (stereo not drawn),-1.18
7,O=C(c1cccc(S(=O)(=O)N2CCOCC2)c1)N1CCN(C/C=C/c2ccccc2)CC1,-46.3
8,CC(C)N(Cc1nc(-c2ccc(Cl)cc2)no1)C(=O)CCC1CCCC1,-7.81
9,O=C1/C(=C\c2ccc(Br)o2)Cc2ccccc21,2.56
10,O=C(C[n+]1cc(-c2ccccc2)n2c1CCC2)OCc1ccccc1.[Br-],-15.2
11,CCc1ccc(CN(C(=O)COc2c(C)cccc2C)C2CCS(=O)(=O)C2)cc1 (stereo not drawn),-12.2
12,Fc1cccc(F)c1CN1CCN(c2ncccn2)CC1,15.5
13,COc1cccc(C(=O)NCCSCc2c(F)cccc2Cl)c1,-29
14,CCC(c1nnnn1Cc1ccccc1)N1CCN(C(=O)c2ccco2)CC1 (stereo not drawn),-36.3
15,Cc1ccc(C(=O)NC(=S)NCCN2CCOCC2)cc1,23.3
16,COc1cc(NC(=S)NCCC(c2ccccc2)c2ccccc2)cc(OC)c1,3.35
17,CCc1ccc(CNC(=O)C2Cc3cc(S(=O)(=O)N4CCCC4)ccc3N2C(C)=O)cc1 (stereo not drawn),-25.9
18,COc1ccc(-c2csc(NC(C)c3nc4cc(C(=O)NCCCO)ccc4n3Cc3ccc(C)cc3)n2)cc1 (stereo not drawn),9.34
19,C=CCn1cnc2c(oc3ccccc32)c1=O,4.04
20,c1ccc(N2CCN(c3nnc(Cc4cccnc4)c4ccccc34)CC2)nc1,-50.1
21,CC(C)(c1ccccc1)c1ccc(OCCN)cc1.Cl,-20.2
22,CCN(CC)CCN(C(=O)c1ccc2ncsc2c1)c1nc2cc3c(cc2s1)OCO3.Cl,-61.8
